Results on 88 molecules are retold here after PubChem BioAssay AID1851 (National Center for Advancing Translational Sciences (NCATS), 2009).

“And” between values parts separate entries of the source, which are not always exact repeats. Equal entries are not always repeated. Screen size: about 16,000 compounds; about 4,000 (25%) were called active. Roughly 26% stayed inconclusive and do not appear here. Calls come from the whole dose curve; as a rule, active = well fitted curve in the direction sought with a large enough effect; inconclusive = small, poorly fitted or top-dose-only effect, or effect the other way; inactive = no such curve, though single readings can be large or run the other way. A selection follows. More than one record can exist for a structure, and the calls need not agree.
% is set by controls: 0 for no effect and ±100 for the full control effect.

In this test the target is Cytochrome P450 2C9 (Homo sapiens) (UniProt P11712). The test is described as follows: Cytochrome panel assay with activity outcomes. As to conditions: recombinant CYP, pro-luciferin dealkylation, luminescence, p450-cyp2c9; series mostly up to 57.1 µM.
Chain of Cytochrome P450 2C9 (Homo sapiens) (P11712 whole entry, looked up): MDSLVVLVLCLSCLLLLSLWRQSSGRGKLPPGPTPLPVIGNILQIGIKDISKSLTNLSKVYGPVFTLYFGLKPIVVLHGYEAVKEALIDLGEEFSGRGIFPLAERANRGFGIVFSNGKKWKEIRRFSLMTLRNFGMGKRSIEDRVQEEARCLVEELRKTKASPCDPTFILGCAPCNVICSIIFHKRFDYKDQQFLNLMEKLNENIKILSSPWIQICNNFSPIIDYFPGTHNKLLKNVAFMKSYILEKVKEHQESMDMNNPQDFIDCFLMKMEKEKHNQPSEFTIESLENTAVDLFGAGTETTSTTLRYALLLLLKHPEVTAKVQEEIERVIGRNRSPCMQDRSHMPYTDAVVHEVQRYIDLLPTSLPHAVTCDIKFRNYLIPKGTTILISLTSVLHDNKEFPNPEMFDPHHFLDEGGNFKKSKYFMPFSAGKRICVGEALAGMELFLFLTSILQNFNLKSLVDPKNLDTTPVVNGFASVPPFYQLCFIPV
In the case of `CC[C@]1([C@H]2O[C@@H]([C@@H]3O[C@](O)(CO)[C@@H](C)C[C@H]3C)C[C@H]2C)CC[C@@H]([C@]2(C)CC[C@@]3(C[C@@H](O)[C@@H](C)[C@@H]([C@H](C)[C@H](OC)[C@H](C)C(=O)O)O3)O2)O1`, the activity, negative = inhibition result is “inactive”.
For `c1csc(CN2CC[C@@]3(CCCNC3)C2)n1`, the activity, negative = inhibition result is “inactive”.
In the case of `CCOC(=O)[C@@H]1[C@@H]2c3ccccc3-c3ccccc3[C@H]2C[C@H]1O`, the activity, negative = inhibition was 29.6% [at 11.4 µM] (inactive).
Turning to `C=C(C)[C@H]1CN[C@H](C(=O)O)[C@@H]1CC(=O)O`, the activity, negative = inhibition entry was “inactive”.
The same measure, in the same setting: the result for `CO[C@@H]1CC=C2CCN3CCC4=C(CC(=O)OC4)[C@]23C1` reads “inactive”; that for `O=C(Nc1cccc(F)c1)N1CC2(CCN(C(=O)Oc3ccccc3)CC2)C1`, “inactive”; that for `COc1ccc2[nH]c3c(c2c1)CCN=C3C`, “inactive”.
The same measure, in the same setting: the result for `O=C(O)Cc1ccc([N+](=O)[O-])cc1[N+](=O)[O-]` reads 11.5% [at 11.4 µM] (inactive); that for `CC(C)[C@@H]1CN[C@H](C(=O)O)[C@@H]1CC(=O)O`, “inactive”.
Consider `C=C(CC1(C(C)NP(=O)(c2ccccc2)c2ccccc2)CC1)c1ccccc1` (centres undefined), for which the AC50 was 7.94 µM (active).
As to `CCCN(CCC)[C@@H]1CCc2cccc(O)c2C1`, the activity, negative = inhibition result is “inactive”.
Take `COCCn1c(SCc2nc3sc(C(=O)OC)c(C)c3c(=O)[nH]2)nc2ccccc21`: the concentration at half-maximal activity (AC50) is 0.891 µM (active).
On to `C[C@@]12CC[C@H]3[C@@H](CCC4=C(O)C(=O)CC[C@]43C)[C@H]1CCC2=O`, for which the activity, negative = inhibition entry was “inactive”.
As for `Cc1ccc(S(=O)(=O)N[C@@H](CCCCN)C(=O)CCl)cc1`, the activity, negative = inhibition entry was “inactive”.
In the case of `N[C@@]1(C(=O)O)CC[C@H](C(=O)O)C1`, the activity, negative = inhibition result was “inactive”.
Turning to `O=C(Nc1cccc(F)c1)N1CC2(CCNCC2)C1`, the activity, negative = inhibition entry is “inactive”.
In the case of `CN1[C@H](CC(=O)c2ccccc2)CCC[C@H]1C[C@H](O)c1ccccc1`, the activity, negative = inhibition entry was “inactive”.
Turning to `CC1(C)[C@@H]2CC[C@]1(C)CN(CCC[N+](C)(C)C)C2`, the activity, negative = inhibition was 1.62% [at 11.4 µM] (inactive).
Turning to `COc1cc(CNC(=O)CCCC/C=C\C(C)C)ccc1O`, the AC50 is 1.26 µM (active).
Regarding `N[C@@H](CCCCP(=O)(O)O)C(=O)O`, the activity, negative = inhibition entry is “inactive”.
Turning to `O=c1c2ccccc2nc(N2CCCC2)n1-c1ccc(Cl)cc1`, the AC50 is 14.1 µM (active).
In the case of `O=C1C2CCN(CC2)C1(CO)CO`, the half-maximal activity concentration (AC50) is 0.0631 µM (active) and the activity, negative = inhibition was -2.93% [at 11.4 µM] (inactive).
With `O=C(/C=C\c1ccc(Cl)cc1)N[C@@]12CCC(=O)[C@@H]3Oc4c(O)ccc5c4[C@@]31CCN(CC1CC1)[C@@H]2C5`, the half-maximal activity concentration (AC50) is 15.8 µM (active).
On to `O=C(O)Cc1cnc[nH]1`, for which the activity, negative = inhibition result is “inactive”.
On the same count and under the same terms, next, `Nc1nc(N)c(Cn2ccnc2)c(=O)[nH]1`: -12.8% [at 11.4 µM] (inactive).
On to `CC(C)C[C@H](NP(=O)(O)O[C@@H]1O[C@@H](C)[C@@H](O)[C@@H](O)[C@H]1O)C(=O)N[C@@H](Cc1c[nH]c2ccccc12)C(=O)O`, for which the activity, negative = inhibition entry is “inactive”.
On to `C[N+]1(C)CCO[C@@](O)(c2ccc(-c3ccc([C@]4(O)C[N+](C)(C)CCO4)cc3)cc2)C1`, for which the activity, negative = inhibition result is “inactive”.
As for `CC(C)n1cnc2c(C(=O)N[C@H]3CN4CCC3CC4)cc(Cl)cc21`, the AC50 was 0.398 µM (active).
In the case of `C[C@H](N)Cc1c[nH]c2ccc(O)cc12`, the activity, negative = inhibition entry was “inactive”.
On to `CCCC(CCC)C(=O)O`, for which the activity, negative = inhibition result is “inactive”.
The same measure, in the same setting: the result for `CN(C)CCC=C1c2ccccc2CCc2ccccc21` reads 5.35% [at 25.6 µM] (inactive); that for `COc1ccccc1CN1CC[C@@]2(CCCN(C(=O)Oc3ccccc3)C2)C1`, “inactive”.
`O[Si@](CCCN1CCCCC1)(c1ccc(F)cc1)C1CCCCC1`: the activity, negative = inhibition entry was “inactive”.
For `NC(=NCCc1ccc(I)cc1)SCCCc1cnc[nH]1`, the activity, negative = inhibition entry was “inactive”.
Regarding `CC(=O)OCC1=C(C(=O)O)N2C(=O)[C@@H](N)[C@@H]2SC1`, the activity, negative = inhibition entry was “inactive”.
Regarding `O=c1cc(-c2ccc(O)cc2)oc2cc(O)cc(O)c12`, the activity, negative = inhibition result was “inactive”.
Take `O=C(NCP(=O)(O)O)c1cccnc1`: the activity, negative = inhibition is 1.84% [at 11.4 µM] (inactive).
Regarding `COc1cc2c(cc1O)C[C@H]1c3c(cc(O)c(OC)c3-2)CCN1C`, the activity, negative = inhibition result was “inactive”.
Consider `CS(=O)c1ccc(-c2nc(-c3ccc(F)cc3)c(-c3ccncc3)[nH]2)cc1` (centres undefined), for which the AC50 result was “inactive and 2 µM (active)”.
Turning to `CCC1(C)CC(=O)NC(=O)C1`, the activity, negative = inhibition entry was “inactive”.
Turning to `C[N+](C)(C)CCCCCC[N+](C)(C)C`, the activity, negative = inhibition entry was “inactive”.
For the molecule `C=Cn1ccnc1P(=S)(c1nccn1C=C)C1CCCCC1`, the half-maximal activity concentration (AC50) was 11.2 µM (active).
Regarding `C[C@H]1CN(C2CCC(C#N)(c3ccc(F)cc3)CC2)CC[C@@]1(C(=O)O)c1ccccc1` (some centres undefined), the activity, negative = inhibition entry is “inactive”.
Consider `O=C(Oc1ccccc1)N1CCC2(CCN(Cc3nccs3)CC2)CC1`, for which the activity, negative = inhibition entry is “inactive”.
Consider `CCCN1CC[C@@H]2c3cc(O)ccc3CC[C@H]21`, for which the activity, negative = inhibition entry was “inactive”.
For the molecule `CC(C)CN1CCC2(CC1)CCN(C(=O)Oc1ccccc1)CC2`, the activity, negative = inhibition entry was “inactive”.
As to `CC[N+](CC)(CCNC(=O)C(=O)NCC[N+](CC)(CC)Cc1ccccc1Cl)Cc1ccccc1Cl`, the activity, negative = inhibition entry is “inactive”.
Same read-out and setting: next, `NC(N)=NCCC[C@H](N)C(=O)O`: “inactive”; `C[C@@H]1OC=C2[C@@H](O)[C@H]3O[C@H]3C(=O)[C@@]23[C@H]1[C@H]1C2=C([C@@H](O)[C@H]4O[C@@H]4C2=O)[C@@H]3O[C@@H]1C`: 19.8% [at 11.4 µM] (inactive).
Take `c1ccc2sc(C3(N4CCCCC4)CCCCC3)cc2c1`: the activity, negative = inhibition result is “inactive”.
`C[C@]12CC[C@H]3c4ccc(O)cc4CC[C@@H]3[C@H]1CC[C@@H]2OP(=O)(O)O`: the activity, negative = inhibition was 12.3% [at 11.4 µM] (inactive).
As for `CCCN1CCC[C@H](c2cccc(C#N)c2)C1`, the activity, negative = inhibition entry is “inactive”.
In the case of `CCCCN1C(=O)C(C2c3ccccc3C(=O)N2Cc2ccccc2)C(=O)NC1=S` (centres undefined), the AC50 was 2 µM (active).
For the molecule `O=C(CN1CCCCC1)Nc1ccc(Br)cc1C(=O)c1ccccc1Cl`, the half-maximal activity concentration (AC50) was 8.91 µM (active).
As to `O=C(O)C(C(=O)O)P(=S)(S)c1ccccc1` (centres undefined), the activity, negative = inhibition is 4.02% [at 11.4 µM] (inactive).
The same measure, in the same setting: the result for `CCCN1CCc2cccc3c2[C@@H]1Cc1ccc(O)c(O)c1-3` reads “inactive”.
For the molecule `c1ccc2c(N3CCNCC3)cccc2c1`, the activity, negative = inhibition entry is “inactive”.
For `CCOC(=O)N1CCC(NC(=O)CCc2nc(C3=CCN(C)CC3)no2)CC1`, the activity, negative = inhibition result was “inactive”.
In the case of `O=C(COc1ccc2ccccc2c1)N1CCN(CC2CC3C=CC2C3)CC1` (centres undefined), the half-maximal activity concentration (AC50) is 17.8 µM (active).
`C(=C/c1ccccc1)/CN1CCN(CCOC(c2ccccc2)c2ccccc2)CC1`: the concentration at half-maximal activity (AC50) is 5.01 µM (active).
`CCCCc1nc2ccccc2c(=O)n1-c1ccc(Cl)cc1[N+](=O)[O-]`: the activity, negative = inhibition result is “inactive”.
On to `C[C@@]12CCC(=O)C=C1C=C[C@H]1[C@H]3CC[C@](O)(CCC(=O)O)[C@]3(C)CC[C@@H]12`, for which the activity, negative = inhibition result was “inactive”.
Take `CC(=O)O[C@@H]1CN2CCC1CC2`: the activity, negative = inhibition entry was “inactive”.
Turning to `NP(N)(=O)NC(=O)c1ccc(F)cc1`, the activity, negative = inhibition result was “inactive”.
On to `O=C(c1ccco1)N1CCC[C@@]2(CCN(Cc3ccncc3)C2)C1`, for which the half-maximal activity concentration (AC50) was 3.16 µM (active).
As for `N=C(N)n1cc(/C=N\N=C(N)N)cn1`, the activity, negative = inhibition was 5.35% [at 11.4 µM] (inactive).
As for `CS(=O)(=O)O[C@H]1CN2CCC1CC2`, the activity, negative = inhibition was 8.53% [at 11.4 µM] (inactive).
Take `CNC(=O)Oc1ccc2c(c1)[C@@]1(C)CCN(C)[C@@H]1N2C`: the activity, negative = inhibition entry is “inactive”.
Regarding `COc1cc(C(=O)OC2C[C@H]3CC[C@@H](C2)N3C)ccc1O` (some centres undefined), the activity, negative = inhibition entry was “inactive”.
On the same count and under the same terms, the result for `CC(C)C[C@H]1C(=O)N2CCC[C@@H]2[C@@]2(O)O[C@](NC(=O)[C@@H]3C=C4c5cccc6[nH]cc(c56)C[C@@H]4N(C)C3)(C(C)C)C(=O)N12` reads “inactive”.
For `[N-]=[N+]=NCC(=O)c1c[nH]c(=O)[nH]c1=O`, the activity, negative = inhibition was -6.58% [at 11.4 µM] (inactive).
Still for that read-out and setting: next, `CCNC(=O)[C@@H]1O[C@@H](n2cnc3c(N)ncnc32)[C@@H](O)[C@H]1O`: “inactive”; `CC(=O)O[C@H]1C[C@@H](O[C@@H]2[C@H](C)O[C@H](O[C@@H]3[C@H](C)O[C@H](O[C@@H]4CC[C@@]5(C)[C@@H](CC[C@]6(C)[C@]5(C)C[C@H](O)[C@]5(C)[C@@H](C7=CC(=O)OC7)CC[C@@]56O)C4)C[C@@H]3O)C[C@@H]2O)O[C@@H](C)[C@H]1O[C@H]1O[C@@H](CO)[C@@H](O)[C@@H](O)[C@@H]1O`: “inactive”; `O=[N+]([O-])c1cc(-c2ccc([As](=O)(O)O)cc2)ccc1[As](=O)(O)O`: 16.8% [at 11.4 µM] (inactive).
As for `CC(C)C[C@H](NC(=O)N1CCCCCC1)C(=O)N[C@H](Cc1cn(C)c2ccccc12)C(=O)N[C@H](Cc1ccccn1)C(=O)O`, the AC50 is 6.31 µM (active).
Consider `N[C@H](Cc1c[nH]c2ccccc12)P(=O)(O)O`, for which the activity, negative = inhibition was 5.69% [at 11.4 µM] (inactive).
Consider `COc1cc(CCN)ccc1O`, for which the activity, negative = inhibition result was “inactive”.
Turning to `CCN=C=NCCCN(C)C`, the activity, negative = inhibition was -7.95% [at 11.4 µM] (inactive).
As to `O=C(CCCN1CCC(n2c(=O)[nH]c3ccccc32)CC1)c1ccc(F)cc1`, the activity, negative = inhibition entry is “inactive”.
Same read-out and setting: the result for `C/C(O)=C(/C#N)C(=O)Nc1cc(Br)ccc1Br` reads “inactive”; that for `O=C(O)c1nn(Cc2ccc(Cl)cc2Cl)c2ccccc12`, “inactive”.
As to `Cc1cc(C)c(C#N)c(SCC(=O)c2ccc(Cl)cc2Cl)n1`, the half-maximal activity concentration (AC50) was 5.01 µM (active).
For the molecule `c1cnc(N2CCC3(CCNCC3)CC2)nc1`, the activity, negative = inhibition result was “inactive”.
For the molecule `NCCc1ccc(S(=O)(=O)O)cc1[N+](=O)[O-]`, the activity, negative = inhibition is 8.12% [at 11.4 µM] (inactive).
As for `O=C(c1cc(-c2ccccc2)nc2ccccc12)N1CCC2(CC1)OCCO2`, the half-maximal activity concentration (AC50) is 28.2 µM (active).
Turning to `C[C@H]1C(=O)O[C@@H]2CCN3CC=C(COC(=O)[C@@](C)(O)[C@@]1(C)O)[C@H]23`, the activity, negative = inhibition entry was “inactive”.
Turning to `Oc1ccc2c3c1O[C@H]1c4c(c5ccccc5n4Cc4ccccc4)C[C@]4(O)[C@H](C2)N(CC2CC2)CC[C@@]314`, the activity, negative = inhibition result is “inactive”.
With `C=C(C)c1ccccc1` (tested in a mixture with another compound), the activity, negative = inhibition is -0.349% [at 11.4 µM] (inactive).
